Laboratory results from PubChem BioAssay (EPA / NIEHS).
Active and inactive are the calls of the source. Rule for the calls: active = hit-call score of the fitted dose curve at least 0.9, where 1 is the maximum; inactive = score below 0.9.

Legend:
[1] = APR_HepG2_CellCycleArrest_24hr: Apredica 24-hour HepG2 Assay for Cell Cycle Arrest (AID 2282905); settings: imaging, actives raise or lower the signal;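 note: cell cycle arrest scored as ratio of 2N to 4N nuclear DNA content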
In short: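 Cell cycle arrest is scored from nuclear DNA content measured by high-content imaging of Hoechst 33342-stained HepG2 cells following 24-hour treatment at ten concentrations up to 200 uM, with DMSO as baseline.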

[2] = APR_HepG2_StressKinase_1hr: Apredica 1-hour HepG2 Assay for Stress Kinase (AID 2282906); settings: HepG2 stress kinase (phospho-c-Jun) imaging, actives raise or lower the signal
In short: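 HepG2 cells dosed 0.39-200 uM (0.5% DMSO) for 1 h, then formaldehyde-fixed. Stress kinase read by phospho-c-Jun immunofluorescence using high-content imaging; bidirectional fit vs DMSO.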

[3] = APR_HepG2_NuclearSize_24hr: Apredica 24-hour HepG2 Assay for Nuclear Size (AID 2282907); settings: high-content imaging, actives raise or lower the signal
In short: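 Compounds in DMSO (final 0.5%) were added to human HepG2 hepatoma cells at ten concentrations up to 200 uM for 24 hr. Fixed nuclei were stained with Hoechst 33342, and nuclear diameter was quantified from automated images.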

[4] = APR_HepG2_CellLoss_24hr: Apredica 24-hour HepG2 Assay for Cell Loss (AID 2282908); settings: high-content imaging;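 for AC50: fit in both directions so a hit may be cell loss or gain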
In short: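 Cell number is quantified by fluorescence imaging of Hoechst 33342-stained nuclei following dosing at 0.39–200 uM in 0.5% DMSO. Curves are fitted in both directions from the DMSO baseline.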

[5] = APR_HepG2_MicrotubuleCSK_24hr: Apredica 24-hour HepG2 Assay for Microtubule CSK Stabilty (AID 2282909); settings: HepG2 microtubule cytoskeleton imaging, actives raise or lower the signal
In short: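 Steps: dose HepG2 for 24 h (0.39–200 uM, 0.5% DMSO); fix 30 min in 3.7% formaldehyde at room temperature; permeabilize; stain alpha-tubulin 60 min; image microtubule cytoskeleton at 20x. Signal change fitted in both directions relative to DMSO.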

[6] = APR_HepG2_MitoticArrest_24hr: Apredica 24-hour HepG2 Assay for Mitotic Arrest (AID 2282910); settings: high-content imaging, actives raise or lower the signal
In short: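 HepG2 cells, 24 h exposure at 0.39-200 uM (10 concentrations, duplicate, 0.5% DMSO). Fixed, stained for phospho-histone H3 with Hoechst; imaged by high-content microscopy, bidirectional fit versus DMSO.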

[7] = APR_HepG2_MitoMembPot_24hr: Apredica 24-hour HepG2 Assay for Mitochondrial Membrane Potential (AID 2282911); settings: imaging, actives raise or lower the signal
In short: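 HepG2, 24 hr dosing, 10 concentrations 0.39–200 uM, 0.5% DMSO final. Live-cell MitoTracker Red CMXRos 250 nM 30 min, then 3.7% formaldehyde fix. HCS fluorescence imaging, 20x; bidirectional fit vs DMSO baseline.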

[8] = APR_HepG2_MitoMass_24hr: Apredica 24-hour HepG2 Assay for Mitochondrial Mass (AID 2282912); settings: high-content imaging, actives raise or lower the signal
In short: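 The liver line HepG2 was dosed in duplicate across a 0.39–200 uM series, with final DMSO held at 0.5% v/v, and harvested at 24 hr. High-content imaging measured mitochondrial dye staining.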

[9] = APR_HepG2_p53Act_24hr: Apredica 24-hour HepG2 Assay for p53 Activation (AID 2282913); settings: high-content imaging, actives raise or lower the signal;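 note: p53 protein immunofluorescence averaged per cell in HepG2 with Hoechst nuclei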
In short: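 Read-out: Cy5 immunofluorescence for p53 in fixed, permeabilized HepG2, imaged by HCS with Hoechst-defined nuclei. Dosing was 24 hr at 0.39–200 uM in 0.5% DMSO. Curves were fitted bidirectionally relative to DMSO.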

[10] = APR_HepG2_CellCycleArrest_72hr: Apredica 72-hour HepG2 Assay for Cell Cycle Arrest (AID 2282914); settings: high-content imaging, actives raise or lower the signal
In short: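 HepG2, 72 hr exposure, 10-point 0.39–200 uM, duplicate, 0.5% DMSO final. Fix 3.7% formaldehyde 30 min RT, Triton X-100 0.5%, Hoechst 33342 2 ug/mL. ArrayScan 20x, six fields/well; DNA content per nucleus; bidirectional fit vs DMSO.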

Measured: AC50

O=C(Nc1ccc([N+](=O)[O-])cc1Cl)c1cc(Cl)ccc1O
inactive: [3] | [7]
active: [1] 91.8 nM | [2] 0.364 µM | [4] 0.332 µM | [5] 0.672 µM | [6] 0.784 µM | [8] 2.63 µM | [9] 1.49 µM | [10] 0.463 µM

CCOC(=O)C(C)Oc1ccc(Oc2nc3ccc(Cl)cc3o2)cc1 (configuration not stated)
inactive: all assays above

CSC(=O)c1cccc2nnsc12
not listed: [1]
inactive: all other assays above

c1ccc2[nH]c(-c3cscn3)nc2c1
not listed: [1] | [9]
inactive: all other assays above

CC(=O)S[C@@H]1CC2=CC(=O)CC[C@]2(C)[C@H]2CC[C@@]3(C)[C@@H](CC[C@@]34CCC(=O)O4)[C@H]12
inactive: [3] | [5]
active: [4] 54.6 µM | [6] 30.2 µM | [7] 82.3 µM | [8] 29.1 µM | [9] 54.7 µM | [10] 44.1 µM

CCCCOC(=O)C(C)Oc1ccc(Oc2ccc(C(F)(F)F)cn2)cc1 (configuration not stated)
not listed: [1]
inactive: all other assays above

O=C(O)c1ccccc1
not listed: [1] | [2]
inactive: all other assays above

COC(=O)c1c(Cl)nn(C)c1S(=O)(=O)NC(=O)Nc1nc(OC)cc(OC)n1
not listed: [1]
inactive: all other assays above

CC(C)(C)[C@@H](O)[C@@H](Cc1ccc(Cl)cc1)n1cncn1
active: [7] 15.8 µM
not listed: [1]
inactive: all other assays above

CCOC(=O)C(C)Oc1ccc(Oc2cnc3cc(Cl)ccc3n2)cc1 (configuration not stated)
active: [4] 58.5 µM
not listed: [1] | [9]
inactive: all other assays above

CCOC(=O)COc1cc(-n2ncc(C(F)(F)F)c(C)c2=O)c(F)cc1Cl
not listed: [1]
inactive: all other assays above

CCSC(=O)N(CC(C)C)CC(C)C
not listed: [1]
inactive: all other assays above

CCCN(CCC)c1c([N+](=O)[O-])cc(C(F)(F)F)c(N)c1[N+](=O)[O-]
active: [2] 75.8 µM | [7] 32.1 µM
not listed: [1]
inactive: all other assays above

CCCOC(=O)c1ccc(C(=O)OCCC)nc1
not listed: [1]
inactive: all other assays above

C[C@]12CC[C@@H]3c4ccc(O)cc4C[C@@H](CCCCCCCCCS(=O)CCCC(F)(F)C(F)(F)F)[C@H]3[C@@H]1CC[C@@H]2O (some centres not stated)
not listed: [1] | [2]
inactive: all other assays above

CN(C)C(=O)Nc1ccc(Cl)c(Cl)c1
not listed: [1]
inactive: all other assays above

COC(=O)c1ccc(I)cc1S(=O)(=O)NC(=O)Nc1nc(C)nc(OC)n1
not listed: [1]
inactive: all other assays above

O=C(c1ccccc1)C1CCCCC1
not listed: [1] | [2]
inactive: all other assays above

S=C([S-])NCCNC(=S)[S-].[Mn+2]
active: [10] 82.9 µM
not listed: [1] | [9]
inactive: all other assays above

O=C(c1ccc(O)cc1O)c1ccc(O)cc1O
active: [7] 2.29 µM
not listed: [1] | [2]
inactive: all other assays above

CCNc1nc(N)nc(Cl)n1
not listed: [1]
inactive: all other assays above

N[C@@H](Cc1cc(I)c(Oc2ccc(O)c(I)c2)c(I)c1)C(=O)O
not listed: [1] | [2]
inactive: all other assays above

COc1c(Cl)ccc(Cl)c1C(=O)O
not listed: [1] | [9]
inactive: all other assays above

CCC(C)OC(=O)N1CCCCC1CCO (configuration not stated)
not listed: [1]
inactive: all other assays above

CCCCC(CC)CN1C(=O)C2C3C=CC(C3)C2C1=O (configuration not stated)
active: [5] 72.3 µM
not listed: [1]
inactive: all other assays above

Oc1ccc(C(c2ccc(O)cc2)C(Cl)(Cl)Cl)cc1
active: [2] 94.2 µM | [4] 135 µM
not listed: [1]
inactive: all other assays above

N#CSCSc1nc2ccccc2s1
active: [2] 33.3 µM | [4] 42.9 µM
not listed: [1] | [9]
inactive: all other assays above

CCN(Cc1c(F)cccc1Cl)c1c([N+](=O)[O-])cc(C(F)(F)F)cc1[N+](=O)[O-]
not listed: [1]
inactive: all other assays above

Cc1nn(C)c(Oc2ccccc2)c1C=NOCc1ccc(C(=O)OC(C)(C)C)cc1
active: [4] 6.62 µM | [10] 19.8 µM
not listed: [1]
inactive: all other assays above

CCOC(=O)NCCOc1ccc(Oc2ccccc2)cc1
active: [7] 56.2 µM
not listed: [1]
inactive: all other assays above

C[C@]12C[C@H](O)[C@H]3[C@@H](CCC4=CC(=O)CC[C@@]43C)[C@@H]1CC[C@@H]2C(=O)CO
active: [3] 109 µM | [4] 65.3 µM | [7] 82.9 µM | [9] 86.2 µM
inactive: [5] | [6] | [8] | [10]

CC(=O)[C@H]1CC[C@H]2[C@@H]3CCC4=CC(=O)CC[C@]4(C)[C@H]3CC[C@]12C
inactive: [3] | [7]
active: [4] 101 µM | [5] 104 µM | [6] 100 µM | [8] 106 µM | [9] 94.1 µM | [10] 165 µM
